Source: PubChem BioAssay (National Center for Advancing Translational Sciences (NCATS))
IL1B secr inh – inflammasome signaling inhibition, IL-1 beta readout; THP-1 LPS/ATP IL-1B secretion, AlphaLISA, 16 h; stronger effect = lower value; activity change, % at 57.5 µM; actives 4.7% (n = 360,000); AID 743279; in the data active = activity change below about -50%; inconclusive = mostly about -30% to -49%
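Secreted IL-1B measured by AlphaLISA bead assay after 16 h compound exposure of THP-1 cells; compounds (final up to 57.5 uM) added 1 h before LPS (250 ng/mL) and ATP (1.25 mM) stimulation; lower signal means less secretion.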
HT1080 IDH1KD tx – toxicity to HT-1080 IDH1 knockdown cells (counter line). HT-1080 IDH1 knockdown viability, ATP luminescence, 48 h. Potency, µM (titrated, usually from 46.1 µM), without a hit: top-dose activity, negative = toxicity, usual class: cytotoxic. actives 2% (n = 360,000);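 note: potency is the fitted concentration of half-maximal effect; 0% = DMSO wells and -100% = cell-free medium wells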
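Luminescent ATP read-out (CellTiter-Glo, 10 min at room temperature) after 48 h compound exposure at 37 °C gave viability of IDH1-knockdown HT-1080 cells. Activity was normalised to DMSO and cell-free wells, then fitted as concentration-response curves.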
TDP1 cell noCPT – qHTS for Inhibitors of human tyrosyl-DNA phosphodiesterase 1 (TDP1): qHTS in cells in absence of CPT; actives 15% (n = 420,000); Potency, µM (series often up to 46.2 µM), for inactives: at the highest dose activity change, negative = growth inhibition, usual class: inhibitors; DT40 Tdp1-/- hTDP1 cells, no CPT, ATP luminescence, 48 h; note: potency is the fitted concentration of half-maximal effect; nearly all actives have a fitted effect of over 55% in size
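Seeded 400 DT40-hTDP1 cells/well (vehicle DMSO, no 20 nM CPT); pinned compounds; ≥48 hr at 37 °C; CellTiter-Glo luminescence as viability measure.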
TDP1 cell CPT – growth inhibition of DT40 Tdp1-/-;hTDP1 cells with camptothecin (screen for TDP1 inhibitors); Potency, µM (top dose mostly 46.2 µM), for the others: at the top dose activity change, negative = growth inhibition, most hits filed as inhibitors; AID 686979; chicken DT40 Tdp1-/-;hTDP1 cells + 20 nM CPT, ATP luminescence, 48 h; actives 12% (n = 420,000); note: potency is the fitted concentration of half-maximal effect; nearly all actives have a fitted effect of over 55% in size
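Chicken DT40 Tdp1-/- cells stably complemented with human TDP1 were seeded at 400 cells/well in medium containing 20 nM camptothecin, exposed to pin-transferred compounds, and grown at 37 °C for at least 48 hr. Viability was read as ATP luminescence.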
HT1080-NT tox – kills 2HG-producing HT-1080-NT fibrosarcoma cells | actives 1.6% (n = 360,000) | HT-1080-NT fibrosarcoma viability, CellTiter-Glo ATP luminescence, 48 h | Potency, µM (top dose mostly 46.1 µM), inactives show at the top dose activity, negative = less viability, usual class: cytotoxic;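 note: NT is the 2HG producing partner of a matched IDH1 knockdown line; potency is the fitted concentration of half-maximal effect; 0% = DMSO-treated cells and -100% = media-only wells without cells; nearly all actives have a fitted effect of over 55% in size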
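HT-1080-NT; 750 cells/well; 5% FBS RPMI; 48 h compound, 37 degrees C; CellTiter-Glo luminescence; curve fitting and curve-class assignment.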
Starred values were filed as active, the others as inactive; ? = inconclusive; nt = no result given; [ ] = remark or other dose. Compounds with a hit are over-represented: about 19% of the library has one in this group of screens. Unless noted, calls come from the whole dose curve; as a rule, active = well fitted curve in the direction sought with a large enough effect; inconclusive = small, poorly fitted or top-dose-only effect, or another doubt; inactive = no such curve, though single readings can be large; an effect the other way counts as inactive or inconclusive. Unless noted, % is set by controls: 0 for no effect and ±100 for the full control effect.

SMILES	IL1B secr inh	HT1080 IDH1KD tx	TDP1 cell noCPT	TDP1 cell CPT	HT1080-NT tox
CCCCCCn1c(=O)n2n(c1=O)C[C@]1(OC(=O)Nc3c(C)noc3C)CN(S(=O)(=O)c3ccc(C)cc3)C[C@]1(O)C2	1	-1%	21µM*	?	-3%
COC(=O)c1sc(S(=O)(=O)N2CC(C)OC(C)C2)c(C(=O)OC)c1C (stereo unspecified)	0	3%	14%	-2%	-1%[9.24 µM]
O=C(Nc1c2c(nn1-c1ccc(Cl)cc1)CS(=O)(=O)C2)c1cccc(F)c1	nt	nt	18µM*	21µM*	nt
Cc1cccc(OCC(=O)Nc2ccncc2)c1C	-6	?	8.2µM*	12µM*	-4%
Cn1c(N2CCOCC2)cc(=O)n(C)c1=O	5	3%	24%	?	11%
COC(=O)c1c(N)sc(C(=O)N2CCOCC2)c1C	44	-1%	-12%	-1%	1%
COc1ccc(NC(=O)Cn2c(SCc3ccc(F)cc3)nc3cccnc32)cc1OC	nt	nt	2.3µM*	3.7µM*	nt
CC(=O)Nc1ccc(NC(=O)C(Cc2ccccc2)N2Cc3ccccc3C2=O)cc1 (stereo unspecified)	nt	nt	-9%	-10%	nt
O=C(NCCc1nnc2ccc(N3CCCC3)nn12)c1ccccc1	3	-6%	-9%	-8%	-9%
CN1CCN(C(=S)c2cn(Cc3ccc(F)cc3)c3ccccc23)CC1	-9	-26%	?	?	-16%
Cc1c(OC(C)C(=O)NCC2CCC(C(=O)O)CC2)ccc2c(-c3ccccc3)cc(=O)oc12 (stereo unspecified)	-10	-9%	-12%	4%	-1%
Cc1cc(C)cc(N2C(N)=NC(N)=NC2c2ccccc2F)c1 (stereo unspecified)	-28	?	0.65µM*	?	-7%
COc1cccc(-c2cnc3c(NC=O)cc(-c4ccc(S(C)(=O)=O)cc4)cn23)c1	14	?	16µM*	18µM*	?
Cc1ccc(C(C[N+](=O)[O-])n2nc(C)cc2C)cc1 (stereo unspecified)	-1	1%	2.6µM*	2.1µM*	4%
CCN(CC)C(=O)CSc1nnc2[nH]c(=O)cc(C)n12	nt	nt	20%	15%	nt
CCCCNc1c(CCc2ccccc2)nc2nc(C)cc(C)n12	-3	-11%	?	18µM*	-16%
Cc1ccccc1C(=O)N1CCc2cc(-c3csc(NC(=O)CN4CCCC4)n3)ccc21	22	?	?	?	?
CCOc1ccc(-c2cn3c(n2)sc2cc(C(=O)NCCCN4CCCCC4)ccc23)cc1	nt	nt	1.6µM*	1.6µM*	nt
CCc1nc2ccc(C(=O)NCCOc3ccc(OC)cc3)cn2c1N(C)Cc1ccc(OC)cc1	-22	-3%	21µM*	?	?
Brc1cc2c(cc1Cn1c(-c3cncs3)nc3ccccc31)OCO2	-16	-8%[9.24 µM]	?	-27%	-3%
Oc1cc(-c2nc3ccccc3s2)cc2c1OCCN(Cc1cccn1-c1ccccn1)C2	nt	nt	0%	2%	nt
Cc1ccc(Cl)c(NC(=O)CCl)c1Cl	-91*	-10%	?	?	-27%
CCCCCCSc1ccc([C@H]2N[C@@](C)(C(=O)OC)[C@H]3C(=O)N(C)C(=O)[C@@H]23)cc1	?	-22%	-76%	21µM*	-18%
COCCNC(=O)C1(C)CCCN(Cc2ccc(-c3ccccc3)o2)C1 (stereo unspecified)	-6	1%	?	?	-16%
Cc1ccc(C(=O)NCCSc2ccc(Cl)cc2)cc1S(=O)(=O)Nc1ccccc1	-93*	?	?	?	?
